Assay outcomes as filed in PubChem.
This is a sample that favours compounds with a hit; in the whole collection about 21% have one here.
Pf growth 96h: P. falciparum growth inhibition at 96 hours; Potency, µM (highest dose often 28.7 µM), usual class: inhibitors; actives 6.9% (n = 320,000); P. falciparum luciferase reporter growth, 96 h
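Plates of compound plus infected erythrocytes (2% hematocrit, 0.05% parasitemia final) incubate 96 hours, 37 C, 5% CO2. Detection reagent added; reduced luminescence from the parasites' luciferase reporter flags inhibition.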
NS1 inh: blocks influenza NS1 protein function. actives 0.4% (n = 270,000). Potency, µM (series often up to 46.1 µM); calls by dose curve; note: actives are rising curves; nearly all actives have a fitted effect of over 50% in size
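Growth recovery, yeast-based: influenza A NS1 expressed in S. cerevisiae causes slow growth, and suppressors are detected by OD600. The parent strain without NS1 is used as positive control.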
Shiga inhibitor: Shiga toxin inhibition. actives 9.2% (n = 290,000). AID 2315. Vero cells, Shiga toxin protein synthesis inhibition reporter. inhibition, % at 38.7 µM; in the data active = inhibition mostly above about 28%, no sharp cut-off; inactive = mostly below about 43%
CHX counter: counter-screen hit for Shiga toxin inhibitors, cycloheximide; cell reporter, cycloheximide protein synthesis inhibition counterscreen; max response, %; actives 12% (n = 300,000); in the data active = max response mostly above about 13%, no sharp cut-off; inactive = mostly below about 14%; note: read at 38.3 µM for the half of the compounds with a filed dose
FBPA Giardia inh: blocks Giardia fructose-bisphosphate aldolase activity; actives 0.71% (n = 290,000); purified Giardia FBPA; A8B2U2; AID 2451; Potency, µM (doses to about 59.6 µM), actives largely listed as inhibitors; note: nearly all actives have a fitted effect of over 55% in size
Target sequence (A8B2U2 whole entry, looked up): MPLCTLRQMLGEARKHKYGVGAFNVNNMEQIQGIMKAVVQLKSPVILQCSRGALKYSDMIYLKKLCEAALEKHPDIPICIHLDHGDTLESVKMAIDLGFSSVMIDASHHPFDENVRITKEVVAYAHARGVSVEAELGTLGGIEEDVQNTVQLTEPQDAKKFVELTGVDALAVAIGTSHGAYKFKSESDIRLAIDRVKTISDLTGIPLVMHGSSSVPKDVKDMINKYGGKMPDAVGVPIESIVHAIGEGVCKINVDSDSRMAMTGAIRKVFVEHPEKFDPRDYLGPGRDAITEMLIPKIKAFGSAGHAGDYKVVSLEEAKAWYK
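Giardia FBPA (40 nM reagent) was preincubated 10 min at RT with compound (up to 57.5 uM final), then substrate plus GAPDH/TPI/NAD/arsenate coupling system with diaphorase/resazurin was added; resorufin fluorescence (525/598 nm) was read after 20 min.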
Pf growth 48h: P. falciparum growth inhibition at 48 hours (one generation); actives 5.9% (n = 310,000); P. falciparum luciferase growth in erythrocytes, 48 h; Potency, µM (highest dose often 28.7 µM), usual class: inhibitors
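In quantitative HTS format, infected erythrocytes bearing luciferase-reporter parasites were treated for a single generation at 37 C. Luminescence after adding detection reagent served as the growth measure.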
Large screens that a line does not name were inactive. Unless noted, calls come from the whole dose curve; as a rule, active = well fitted curve in the direction sought with a large enough effect; inconclusive = small, poorly fitted or top-dose-only effect, or another doubt; inactive = no such curve, though single readings can be large; an effect the other way counts as inactive or inconclusive.

CC(=O)NC(C)CCc1ccccc1 (stereo not given)	none
N#Cc1cccc(C(c2nnnn2C2CCCC2)N2CCCCCC2)c1 (stereo not given)	Pf growth 96h 11.7µM, Pf growth 48h inconclusive
O=C(CCNS(=O)(=O)c1ccccc1)N1CCCCCCC1	none (no result: NS1 inh, Shiga inhibitor, CHX counter, FBPA Giardia inh)
CCOC(=O)Cn1c2ccccc2c2nc(C)sc21	none (no result: NS1 inh)
Cc1ccc2nc(SCC(=O)N3CCN(C(=O)c4ccco4)CC3)[nH]c2c1	none
COc1ccc(CN(C)CC(=O)Nc2ccccc2C(=O)NC2CC2)cc1OC	none (no result: NS1 inh, Shiga inhibitor, CHX counter, FBPA Giardia inh)
CC1CCC(NS(=O)(=O)c2ccc(N3CCCC3=O)cc2)CC1 (stereo not given)	none
O=C(CCN1CCN(c2ccccc2F)CC1)Nc1cccc(F)c1	none
Cn1c(=O)c2c(ncn2Cc2nnc(N)s2)n(C)c1=O	none
CCCN(CCC)S(=O)(=O)c1ccc(C(=O)Nc2nnc(COC)o2)cc1	FBPA Giardia inh inconclusive, Pf growth 48h 14.7µM (no result: NS1 inh)
COc1cccc2cc(C(=O)N3CCN(c4ncccn4)CC3)c(=O)oc12	CHX counter 14 (no result: Pf growth 96h)
Cc1ccccc1C(=O)Nc1ccc2c(c1)OCO2	CHX counter 30 (no result: Pf growth 96h)
COc1ccccc1N(CC(=O)NCc1ccco1)S(=O)(=O)c1ccc(C)cc1	none
CC(c1ccccc1)n1c(Br)nc2c1c(=O)[nH]c(=O)n2C (stereo not given)	Pf growth 96h inconclusive (no result: Shiga inhibitor)
CCn1cc(C(=O)NCCCN2CCC(C)CC2)c(=O)c2cc(S(=O)(=O)N3CCOCC3)ccc21	Pf growth 96h inconclusive, Pf growth 48h inconclusive
C[n+]1ccn(CC(=O)c2cc(C(C)(C)C)c(O)c(C(C)(C)C)c2)c1	Pf growth 48h 9.28µM
CCCC1(c2ccccc2)NC(=O)N(CC(=O)NCc2ccc(OC)cc2)C1=O (stereo not given)	Pf growth 96h inconclusive
CCOC(=O)C1CCCN(C(=O)CCCn2nc(C)n3c(cc4sccc43)c2=O)C1 (stereo not given)	Pf growth 96h 2.9µM (no result: Pf growth 48h)
COc1ccccc1N1CC(C(=O)OCC(=O)Nc2c(C)cccc2C)CC1=O (stereo not given)	Pf growth 96h inconclusive
COc1ccc(C(=O)Oc2c(C)occc2=O)cc1OC	none
CCOC(=O)CCC(NC(=O)c1ccc(NCN2C(=O)c3ccccc3C2=O)cc1)C(=O)OCC (stereo not given)	Pf growth 96h 4.1µM (no result: Pf growth 48h)
Cc1nn(C2CCS(=O)(=O)C2)c(C)c1CN(C)C(=O)c1ccc(Cl)cc1 (stereo not given)	none (no result: NS1 inh, Shiga inhibitor, CHX counter, FBPA Giardia inh)
CC1CCCN(C(=O)CSc2nc3ncccc3[nH]2)C1 (stereo not given)	Shiga inhibitor 33, CHX counter 15
CCCOc1ccc(CSc2n[nH]c(C)n2)cc1	Shiga inhibitor 55.3, CHX counter 32.3
COc1cc2c(cc1OC)C(c1ccccc1N)=NCC2	Pf growth 96h 1µM, Pf growth 48h 2.9µM
COc1ccccc1-c1nnc(SC/C(O)=C(\C#N)c2nc3ccccc3[nH]2)n1C1CCCCC1	Pf growth 96h inconclusive, NS1 inh inconclusive, FBPA Giardia inh inconclusive, Pf growth 48h inconclusive
O=C(NC1CCC(O)CC1)c1ccc(NS(=O)(=O)c2cccc([N+](=O)[O-])c2)cc1 (stereo not given)	none (no result: NS1 inh, Shiga inhibitor, CHX counter, FBPA Giardia inh)
CCc1cc(-c2n[nH]c(C)c2-c2nc3ccccc3s2)c(O)cc1OCC(=O)NN	Pf growth 48h 5.2µM (no result: NS1 inh)
CCc1ccccc1NC(=O)CN1C(=O)c2ccccc2S1(=O)=O	none
CCC(C)c1ccccc1NC(=O)c1cc2cccc([N+](=O)[O-])c2[nH]1 (stereo not given)	Pf growth 96h 2.9µM, CHX counter 39, Pf growth 48h inconclusive
COCCN(C(=O)CCC(=O)Nc1ccccn1)C(C(=O)NCCC(C)C)c1ccc(C)cc1 (stereo not given)	none (no result: FBPA Giardia inh)
O=C(c1cc(COc2ccc(F)cc2F)on1)N1CCSCC1	NS1 inh inconclusive, Shiga inhibitor 85, CHX counter 58
CC1CCCC(C)N1C(=O)COc1ccc(C(=O)N/N=C/c2ccc(C(=O)O)cc2)cc1 (stereo not given)	Pf growth 96h inconclusive (no result: NS1 inh)
O=C(Nc1nnc(-c2ccccc2Cl)o1)c1cccnc1	Shiga inhibitor 58, CHX counter 19
CC(C)c1ccc(C(O)(C(=O)O)c2ccc(C(C)C)cc2)cc1	none (no result: Pf growth 96h, Shiga inhibitor, CHX counter, FBPA Giardia inh, Pf growth 48h)
CN(C)S(=O)(=O)c1cccc(NC(=O)CC23CC4CC(CC(C4)C2)C3)c1	Pf growth 96h inconclusive, Pf growth 48h 14.7µM
CC1(C)CC2CC(C)(CN2S(=O)(=O)c2ccc(C(=O)Nc3cc(S(=O)(=O)N4CCOCC4)ccc3Cl)cc2)C1 (stereo not given)	Pf growth 96h 2.62µM, NS1 inh inconclusive, Pf growth 48h 3.7µM
CC1(C)CC(CCN(Cc2ccccc2)C(=O)c2ccco2)(c2ccccc2)CCO1 (stereo not given)	Pf growth 96h 1.9µM, Pf growth 48h inconclusive
C=CCNC(=S)N/N=C/c1cccc([N+](=O)[O-])c1	Pf growth 96h inconclusive (no result: NS1 inh)
O=c1[nH]c(C2CCN(S(=O)(=O)c3ccccc3)CC2)nc2c1nnn2Cc1ccccc1	Pf growth 48h inconclusive
CCOc1ccccc1C(=O)Nc1cc(C(=O)NCC(C)C)ccc1Cl	Pf growth 96h 1.65µM, Pf growth 48h 7.38µM
O=C(c1ccco1)N1CCC(c2nc3ccccc3[nH]2)CC1	none (no result: NS1 inh, Shiga inhibitor, CHX counter, FBPA Giardia inh)
c1cc(CSSCc2ccncc2)ccn1	none (no result: Pf growth 96h, Shiga inhibitor, CHX counter, FBPA Giardia inh, Pf growth 48h)
CC1CCCN(c2c([N+](=O)[O-])cc(C(=O)O)cc2[N+](=O)[O-])C1 (stereo not given)	Pf growth 96h inconclusive, FBPA Giardia inh inconclusive (no result: NS1 inh)
N#CC12C(N)=NC3(OCCO3)C1(C#N)C1=C(CCC1)NC2c1ccccc1 (stereo not given)	CHX counter 17, FBPA Giardia inh inconclusive
Fc1ccccc1NC(=S)N/N=C/c1ccccc1Br	CHX counter 22 (no result: Pf growth 96h)
Cc1cccc(NC(=O)C(=O)NCc2ccccn2)c1	Shiga inhibitor 168, CHX counter 59
CCn1cc(/C=N\NC(=O)c2cc(-c3ccccc3OC)nc3ccccc23)c(C)n1	Pf growth 96h 1.85µM, Pf growth 48h 1.65µM
C#CCNC(=O)C1=C[C@@H](c2ccc(Br)cc2)C[C@@H](OCCCCO)O1	Pf growth 96h 8.3µM, Shiga inhibitor 35, CHX counter 13, Pf growth 48h inconclusive
Cc1cc2cc(CCNC(=O)c3ccc(S(=O)(=O)N4CCCC4)cc3)c(=O)[nH]c2cc1C	Pf growth 96h inconclusive, Pf growth 48h 9.3µM
CCN(CC)CCN1c2ccccc2Sc2ccc3ccccc3c21	Pf growth 96h inconclusive, Pf growth 48h 8.3µM
CC1CCN(c2ccc(C(=O)Nc3ccc4c(c3)OCO4)cc2[N+](=O)[O-])CC1	Pf growth 96h inconclusive, Pf growth 48h inconclusive
CCC(=O)N1CCc2cc(Br)cc(S(=O)(=O)CCC(=O)N(C)c3cccc(C)c3)c21	Pf growth 96h 5.2µM, Pf growth 48h 12µM (no result: NS1 inh, Shiga inhibitor, CHX counter, FBPA Giardia inh)
NS(=O)(=O)c1ccc(NC(=S)NC2CCCCCC2)cc1	FBPA Giardia inh inconclusive
CNCc1sccc1C	Pf growth 96h inconclusive (no result: NS1 inh)
CC(=O)N1CCC2(CC1)CCN(c1ccccc1)CC2	none (no result: Pf growth 96h, NS1 inh, Shiga inhibitor, CHX counter, Pf growth 48h)
O=C(O)CSCC(=O)N1CCN(S(=O)(=O)c2cc(Cl)cc(Cl)c2)CC1	none
